The values below come from PubChem BioAssay (NCATS).

Each structure is given as a SMILES string. Records with an inconclusive call do not appear. Activity calls are given as the source filed them. The call rests on the fitted dose curve; in most records, active means well fitted inhibition curve with a large enough effect; inconclusive means small, poorly fitted or top-dose-only effect; inactive means no such curve, though single readings can be large or run the other way.

The nature of this test: qHTS assay for measurement of the activity of small molecule inhibitors on Zika virus induced Caspase-3 activity in human iPSC derived neural progenitor cells (hNPCs) (AID 1224857). Further: nearly all actives have a fitted effect of over 65% in size. Conditions: hNPCs ZIKV-induced caspase-3/7, Caspase-Glo luminescence, 6 h; series mostly up to 45.7 µM. The text has this:
National Center for Advancing Translational Sciences [NCATS]
Johns Hopkins University School of Medicine
Increase in the Caspase-3 activity indicates an activation of apoptosis cell death pathway caused by Zika virus infection in certain types of neuronal cells including human neural progenitor cells (hNPCs), astrocytes, and astrocytoma cell line (SNB-19). This cell-based caspase-3 activity assay measures the increased caspase-3 activity in the human iPSC derived neural progenitor cells (hNPCs) after a 6-hour Zika virus infection with a luminescence readout. A decrease in the luminescence signal in this assay by small molecule treatment indicates an inhibitory effect of that small molecule on the Zika virus induced caspase-3 activity that may correlate with its effect on reduction of Zika virus caused cell death.
The medium for hNPCs consists of DMEM/F12, N2 supplement (ThermoFisher, Cat.# 17502048), NEAA (ThermoFisher, Cat. # 11140050), 2 ug/ml heparin, 2 uM cyclopamine, and B27 (ThermoFisher, Cat. # 17504044). A Caspase-Glo 3/7 assay kit (catalog number G8092; Promega, Madison, WI) was used to detect caspase-3 activity induced by Zika virus infection in human cells. The reagent mixture was reconstituted as described in the protocol from the manufacturer. Polystyrene tissue culture treated and PDL coated white plates were obtained from Greiner Bio-One (Monroe, NC). Cells were seeded in 384- or 1536-well assay plates and cultured at 37 C with 5% CO2 for 16 to 20 hours. The typical cell seeding density in the 1536-well plate assay is 350 cells/well in 3 ul medium for hNPCs in tissue culture treated plates. Compounds were added to cells and incubated for one hour before addition of ZIKV solution to cells (2 FFU/cell). After incubation at 37 C with 5% CO2 for 6 hours, the reagent mixture of Caspase-Glo 3/7 assay kit was added to each well, followed by incubation at room temperature for 30 minutes. The luminescence intensity of the assay plates was measured using a ViewLux plate reader (PerkinElmer). Data were normalized by using the cell-containing wells without ZIKV as a negative control (0% induction of caspase 3/7 activity) and wells containing ZIKV infected cells (Caspase-3 activity induced) as a positive control (100% induction of caspase 3 activity). The percentage inhibitions of the increased Caspase-3 activity by small molecule inhibitors were then calculated.
For the compound `CNCCCC1c2ccccc2C=Cc2ccccc21`, the outcome was inactive. With `C=CCn1c(=O)n([C@@H]2O[C@H](CO)[C@@H](O)[C@H]2O)c2nc(N)[nH]c(=O)c21`, the compound was called inactive.

As for `CCCCN(CCCC)CC(O)c1cc(Cl)cc2c1-c1ccc(Cl)cc1/C2=C/c1ccc(Cl)cc1` (stereo not given), the outcome was inactive.

Regarding `O=C(O)CN1C(=O)c2cccc3cccc(c23)C1=O`, the result was inactive.

Turning to `CN1[C@@H]2CC(OC(=O)[C@H](CO)c3ccccc3)C[C@H]1[C@@H]1O[C@@H]12` (stereo not given in full), the compound was called inactive. Take `Nc1nc2c(ncn2CCC(CO)CO)c(=O)[nH]1`: the compound was called inactive.

Take `Cc1ccc(C(C)C)cc2c(C)ccc1-2`: the compound was classed as inactive.

As to `CO/N=C(\C(=O)N[C@@H]1C(=O)N2C(C(=O)O)=C(CSc3nc(=O)c(O)nn3C)CS[C@H]12)c1csc(N)n1`, the call was inactive.

As for `CC(C)(C)C(=O)NCCCC(=O)O`, the call was inactive.

Take `c1ccc2c(CC3=NCCN3)cccc2c1`: the call was inactive. For the compound `O=Cc1ccccc1C=O`, the outcome was inactive. Still for that read-out and setting: the entry for `O=C(O)[C@@H]1CSCN1` is “inactive”; for `O=c1cc[nH]c(=O)[nH]1` it is “inactive”. Still for that read-out and setting: the entry for `COc1ccccc1O` is “inactive”. Take `CC(=O)Nc1ccc(/C=N/NC(N)=S)cc1`: the result was inactive. For `O=C(O)CC(O)C(=O)O` (stereo not given), the result was inactive. For `CCOC(CN1CCN(CC(C)C(=O)c2ccccc2)CC1)c1ccccc1` (stereo not given), the call was inactive. `CCCCN1CCCC[C@H]1C(=O)Nc1c(C)cccc1C`: the call was inactive.

`CNCCC(Oc1ccc(C(F)(F)F)cc1)c1ccccc1` (stereo not given): the compound was called inactive. The same measure, in the same setting: in the case of `O=C(CCCN1CCN(c2ccccn2)CC1)c1ccc(F)cc1` it was “inactive”; in that of `Nc1ccc(S(=O)(=O)Nc2ccccc2)cc1`, “inactive”.

`CCN(CC)C(C)CN1c2ccccc2Sc2ccccc21` (stereo not given): the outcome was inactive. Take `OCC(CO)N[C@H]1C[C@](O)(CO)[C@@H](O)[C@H](O)[C@H]1O`: the outcome was inactive.

For the compound `CCN(CC)CCNC(=O)c1c(C)[nH]c(/C=C2\C(=O)Nc3ccc(F)cc32)c1C`, the outcome was inactive. On to `CCCn1cnc2c1c(=O)n(CCCCC(C)=O)c(=O)n2C`, for which the compound was called inactive.

On to `CCCOC(=O)c1ccccc1`, for which the outcome was inactive. In the case of `Nc1ncnc2c1ncn2[C@@H]1O[C@H](CO)[C@@H](O)[C@H]1O`, the compound was called inactive. As for `Cc1cc(C(C#N)c2ccc(Cl)cc2)c(Cl)cc1NC(=O)c1cc(I)cc(I)c1O` (stereo not given), the call was inactive. For the compound `CC(O)COc1ccccc1` (stereo not given), the result was inactive. As to `COc1ccc(S(=O)(=O)Nc2nnc(CC(C)C)s2)cc1`, the compound was classed as inactive. As for `N[C@@H](CSSC[C@H](N)C(=O)O)C(=O)O`, the activity change, negative = inhibition is -8.71% [at 0.568 µM] (inactive).

Consider `COC(=O)C1=C(C)NC(C)=C(C(=O)OC)C1c1ccccc1[N+](=O)[O-]`, for which the compound was called inactive. `CC1CC(OC(=O)C(O)c2ccccc2)CC(C)(C)N1C` (stereo not given): the compound was classed as inactive. In the case of `Cc1cc(CC(=O)O)n(C)c1C(=O)c1ccc(Cl)cc1`, the compound was classed as inactive.

As to `CC1(C)S[C@@H]2[C@H](NC(=O)Cc3ccccc3)C(=O)N2[C@H]1C(=O)O` (tested in a mixture with another compound), the compound was classed as inactive. As to `CC(=O)CCC(=O)O`, the compound was classed as inactive. As to `C=Cc1c(C)c2cc3[nH]c(cc4nc(cc5nc(cc1[nH]2)C(C)=C5CCC(=O)O)C(CCC(=O)O)=C4C)c(C)c3C=C`, the outcome was inactive. As for `OC[C@H]1O[C@@H](O[C@@H]2[C@@H](CO)O[C@](O)(CO)[C@H]2O)[C@H](O)[C@@H](O)[C@H]1O`, the compound was classed as inactive. For the compound `Oc1cn2c(n1)Nc1ccc(Cl)c(Cl)c1C2`, the result was inactive. The same measure, in the same setting: in the case of `CC(=O)Oc1ccc(C2(c3ccc(OC(C)=O)cc3)C(=O)Nc3ccccc32)cc1` it was “inactive”.
